Experiment [1] can be described thus: RPL19A-GFP modulators, yeast TOR pathway, confirmation, cell-based, S. cerevisiae, flow cytometry, cherry picks, mother/daughter gates (AID 2270;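 active = GFP response below 50% of the DMSO control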). The note with it: S. cerevisiae RPL19A-GFP strain, 3 h, at 10 µM, stronger effect = lower value, 100 = same GFP as DMSO wells.
Experiment [2] is described as follows: LAP4-GFP expression modulators in yeast, confirmation, cell-based, cherry picks, flow cytometry, mother/daughter gates (AID 2271).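 Note: ratio of sample to DMSO plate mean so 100% equals DMSO level.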 The note with it: S. cerevisiae LAP4-GFP strain, 3 h, at 10 µM, stronger effect = higher value.
Experiment [3] in a line: modulators of CIT2-GFP expression in yeast, confirmation, S. cerevisiae, GFP fusion, cherry picks, mother/daughter gates (AID 2274;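 active = GFP response above 150% of the DMSO level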). The following applies: S. cerevisiae CIT2-GFP strain, flow cytometry, 3 h, at 10 µM, stronger effect = higher value.
Experiment [4] is described as follows: yeast TOR pathway RPL19A-GFP modulators, primary screen, cell-based, S. cerevisiae, multiplex flow cytometry (AID 1862; in the data active = percent of DMSO control GFP below about 86%;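 note: lower values mimic rapamycin by blocking the RPL19A rise seen in DMSO cells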). The note with it: S. cerevisiae RPL19A-GFP strain, flow cytometry fluorescence, 3 h; at 10 µM; stronger effect = lower value.
A short description of experiment [5]: modulators of CIT2-GFP expression in yeast, primary screen, S. cerevisiae, GFP fusion, multiplex flow cytometry (AID 1870;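 active = percent response above a set limit, the screen-wide mean plus 3 SD, cut at about 130% in these data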;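 note: barcoded CIT2-GFP strain pooled with four other GFP strains with rapamycin as positive control; median GFP fluorescence per well over plate mean of DMSO wells so 100% = DMSO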). The note with it: 3 h, at 10 µM, stronger effect = higher value.
Experiment [6] in a line: modulators of LAP4-GFP expression in yeast, primary screen, S. cerevisiae, multiplex flow cytometry (AID 1873;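 active = GFP signal, as percent of the solvent control, above the screen mean plus 3 SD, about 149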). The note with it: 3 h, at 10 µM, stronger effect = higher value.
Experiment [7] in a line: inhibitors of CD8+ T cell-vesicle binding, pilot screen, LFA-1/ICAM-1 modulator project, MLPCN validation set, flow cytometry (AID 2523;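 active = response below a set limit, under 55% cells CD8-positive and vesicle-bound, and CD8 cells' 90th-percentile brightness under 279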;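 for vesicle binding response: mean PE anti-B7-1 fluorescence of CD8+ cells relative to row control; 100% = QL9-loaded vesicles with DMSO vehicle in the same plate row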). The note with it: 2C mouse CD8+ T cells, at 7 µM, stronger effect = lower value; double positive events: measured here: CD8+/vesicle+ event percentage.
Experiment [8] addresses Integrin beta-1 (Homo sapiens) + Integrin alpha-4 (Homo sapiens) (UniProt P13612+P05556). In words: inhibition of HUTS-21 binding to VLA-4, pilot screen, VLA-4 allosteric modulator project, U937 cells, HUTS-21 mAb, flow cytometry, validation set (AID 2674;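 active = inhibition above 50%, about 3 SD of the validation set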;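 note: antibody binding induced by the VLA-4 ligand LDV present at three times its Kd; 0% = LDV ligand with antibody and no compound and 100% = antibody without LDV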). The following applies: HUTS-21 LIBS mAb binding, at 6.7 µM, stronger effect = higher value.
Experiment [9] can be described thus: superoxide lowering in aged yeast cells, pilot screen, validation compound set (AID 2706;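 active = superoxide response below 65% of plate, a cut near 3 SD across the whole screen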;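 note: yeast exposed to compound for one week at 30 degrees C before staining; 100% = mean of all compound wells on the same plate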). The note with it: S. cerevisiae aging, superoxide DHE fluorescence; at 10 µM; stronger effect = lower value.
Experiment [10] addresses Beta-adrenergic receptor kinase 1 (Homo sapiens) (UniProt P25098). Description: GRK2 binders displacing RNA aptamer, biochemical, validation, human GRK2, bead flow cytometry (AID 488806;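 active = aptamer binding inhibition above 30%, about 3 SD of noise from non-fluorescent compounds; inactive = inhibition at or below 30%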). The note with it: bead-bound GRK2, FAM-aptamer displacement, at 10 µM, stronger effect = higher value.
Experiment [11] has as its target Beta-2 adrenergic receptor (Homo sapiens) (UniProt P07550). In words: beta2AR agonists driving receptor internalization, pilot screen, cell-based, FAP fluorogen, flow cytometry, validation set (AID 504459;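 active = percent response above 42, roughly 3 SD of non-fluorescent test compounds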;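 note: agonist-driven loss of surface beta2AR via internalization measured by FAP dye flow cytometry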). The note with it: Am2.2-beta2AR cells, FAP surface receptor flow cytometry; at 10 µM; stronger effect = higher value.
The target in experiment [12] is AP-2 complex subunit beta (Homo sapiens) (UniProt P63010). In words: inhibitors of arrestin peptide binding to AP2, pilot screen, biochemical, validation set, GST-AP2 beads, flow cytometry (AID 504541;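 active = inhibition above 54%, about 3 SD of non-fluorescent compounds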;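 note: AP2 carries R879A mutation and is captured from E. coli lysate; bead-bound FITC arrestin peptide fluorescence measuring arrestin peptide binding to AP2; 0% = DMSO wells and 100% = excess unlabeled arrestin peptide control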). The note with it: FITC arrestin peptide, at 10 µM, stronger effect = higher value.
Sequence of AP-2 complex subunit beta (Homo sapiens) (P63010 whole entry, looked up, one chain of several): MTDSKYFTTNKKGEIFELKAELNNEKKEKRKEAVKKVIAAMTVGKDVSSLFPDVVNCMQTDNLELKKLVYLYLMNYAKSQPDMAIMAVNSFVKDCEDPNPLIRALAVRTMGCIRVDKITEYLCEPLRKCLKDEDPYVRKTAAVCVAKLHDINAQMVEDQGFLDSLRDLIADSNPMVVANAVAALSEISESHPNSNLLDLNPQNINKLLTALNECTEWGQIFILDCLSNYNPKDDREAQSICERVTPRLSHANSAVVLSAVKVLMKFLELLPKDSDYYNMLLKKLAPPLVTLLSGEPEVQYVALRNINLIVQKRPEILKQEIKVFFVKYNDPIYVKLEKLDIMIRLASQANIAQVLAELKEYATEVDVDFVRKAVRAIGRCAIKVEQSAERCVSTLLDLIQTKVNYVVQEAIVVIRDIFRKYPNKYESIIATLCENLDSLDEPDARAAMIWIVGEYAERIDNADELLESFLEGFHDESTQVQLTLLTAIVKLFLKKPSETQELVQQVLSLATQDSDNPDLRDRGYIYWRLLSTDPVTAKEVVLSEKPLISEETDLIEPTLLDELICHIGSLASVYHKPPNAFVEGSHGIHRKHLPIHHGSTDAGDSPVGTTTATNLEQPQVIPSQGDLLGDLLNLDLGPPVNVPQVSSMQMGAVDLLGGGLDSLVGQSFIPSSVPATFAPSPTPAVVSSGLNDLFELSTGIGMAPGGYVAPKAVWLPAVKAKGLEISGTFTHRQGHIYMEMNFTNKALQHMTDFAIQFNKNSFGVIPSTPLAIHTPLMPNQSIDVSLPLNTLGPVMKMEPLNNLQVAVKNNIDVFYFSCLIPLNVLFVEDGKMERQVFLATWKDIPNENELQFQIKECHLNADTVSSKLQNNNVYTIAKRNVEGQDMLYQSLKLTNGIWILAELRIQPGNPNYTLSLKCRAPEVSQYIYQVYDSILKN
The nature of experiment [13]: yeast V-ATPase proton transport modulators, S. cerevisiae, pHLuorin, HTS validation (AID 504600; in the data active = response above about 15%;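 note: plate controls were DMSO for no effect and reference compound for full effect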). The note with it: S. cerevisiae pHLuorin cytosolic pH, at 10 µM, stronger effect = higher value.
The test system of experiment [14] is anti-desmoglein-3 scFv antibody binding to human DSG3. Description: inhibitors of anti-DSG3 scFv binding to DSG3, pilot screen, biochemical, validation compound set, bead-based, flow cytometry (AID 588368;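 active = binding below the plate cutoff, the plate median minus 3 SD, with a reading above zero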;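 note: signal is the median channel fluorescence of bead-bound GFP antibody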). The following applies: Protein G beads, DSG3-Fc, scFv-GFP binding, at 10 µM, stronger effect = lower value.
Experiment [15] can be described thus: inhibitors of fungal efflux pumps CDR1, CDR2, MDR1, pilot screen, validation compound set, multiplex, phenotypic (AID 588506;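 active = efflux inhibition above 0.42, the validation set average plus 4 SD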;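 note: Nile Red retained in cells so higher fluorescence means more efflux inhibition; 0 = negative control wells and 1 = enniatin B 25 µM full block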). The following applies: S. cerevisiae pump-expressing triplex, Nile Red efflux flow cytometry; at 10 µM; stronger effect = higher value.
The target of experiment [16] is ATP-binding cassette sub-family B member 6 (Homo sapiens) (UniProt Q9NP58). In words: ABCB6 transporter inhibitors, pilot screen, K562-ABCB6 cells, flow cytometry, validation set (AID 588550;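 active = inhibition above the screen-wide mean plus 3 SD, about 51%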;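 note: 0% = DMSO wells and 100% = benzethonium chloride 70 µM positive control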). The following applies: K562-ABCB6 porphyrin accumulation, 1 h, at 10 µM, stronger effect = higher value.
Sequence of ATP-binding cassette sub-family B member 6 (Homo sapiens) (Q9NP58 whole entry, looked up): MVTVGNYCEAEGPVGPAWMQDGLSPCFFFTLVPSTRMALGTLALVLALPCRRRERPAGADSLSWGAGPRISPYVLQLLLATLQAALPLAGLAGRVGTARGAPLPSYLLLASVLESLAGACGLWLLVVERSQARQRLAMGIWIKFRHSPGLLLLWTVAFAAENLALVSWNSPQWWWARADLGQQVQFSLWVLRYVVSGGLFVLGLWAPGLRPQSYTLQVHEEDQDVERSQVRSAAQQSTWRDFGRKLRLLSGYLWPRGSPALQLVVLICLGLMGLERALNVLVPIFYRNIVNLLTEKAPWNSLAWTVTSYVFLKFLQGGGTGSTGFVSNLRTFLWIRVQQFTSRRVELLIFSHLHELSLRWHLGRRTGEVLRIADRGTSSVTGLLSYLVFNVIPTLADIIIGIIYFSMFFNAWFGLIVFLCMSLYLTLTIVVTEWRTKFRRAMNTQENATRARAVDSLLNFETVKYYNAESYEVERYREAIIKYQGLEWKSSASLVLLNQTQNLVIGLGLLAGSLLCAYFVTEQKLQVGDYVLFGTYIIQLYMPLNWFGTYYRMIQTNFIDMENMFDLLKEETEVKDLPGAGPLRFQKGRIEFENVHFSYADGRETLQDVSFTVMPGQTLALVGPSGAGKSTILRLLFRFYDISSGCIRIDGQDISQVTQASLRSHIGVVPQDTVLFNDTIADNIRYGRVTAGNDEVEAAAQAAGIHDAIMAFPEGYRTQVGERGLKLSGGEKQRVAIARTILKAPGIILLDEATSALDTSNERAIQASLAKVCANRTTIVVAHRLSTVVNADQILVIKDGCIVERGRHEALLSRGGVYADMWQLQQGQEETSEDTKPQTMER
Experiment [17] is described as follows: promoters of myeloid differentiation in arrested cells, primary screen, cell-based, GFP/MAC1 double positive, flow cytometry, validation set (AID 588685;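 active = differentiation response of at least 50%, scaled between solvent and reference control, from cells with both markers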;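 note: compound exposure lasts four days before antibody staining and flow analysis; 0% = DMSO wells and 100% = 5 µM fulvestrant positive control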). The note with it: ER-HoxA9 marrow cells, stronger effect = higher value.
Where [18] appears, read: measured here: daughter cell gate.
Setting [19] is: measured here: mother cell gate.
[20] abbreviates: measured here: daughter cell gate response.
Setting [21] is: measured here: mother cell gate response.

The structures appear in SMILES notation. Inconclusive results are not listed. Active and inactive are the calls of the source.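 Rule for the calls, unless noted: active = GFP response above 150% of the DMSO control; inconclusive = fewer than 70 events counted in any yeast strain; inactive = the rest.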

Sequence of Beta-adrenergic receptor kinase 1 (Homo sapiens) (P25098 whole entry, looked up): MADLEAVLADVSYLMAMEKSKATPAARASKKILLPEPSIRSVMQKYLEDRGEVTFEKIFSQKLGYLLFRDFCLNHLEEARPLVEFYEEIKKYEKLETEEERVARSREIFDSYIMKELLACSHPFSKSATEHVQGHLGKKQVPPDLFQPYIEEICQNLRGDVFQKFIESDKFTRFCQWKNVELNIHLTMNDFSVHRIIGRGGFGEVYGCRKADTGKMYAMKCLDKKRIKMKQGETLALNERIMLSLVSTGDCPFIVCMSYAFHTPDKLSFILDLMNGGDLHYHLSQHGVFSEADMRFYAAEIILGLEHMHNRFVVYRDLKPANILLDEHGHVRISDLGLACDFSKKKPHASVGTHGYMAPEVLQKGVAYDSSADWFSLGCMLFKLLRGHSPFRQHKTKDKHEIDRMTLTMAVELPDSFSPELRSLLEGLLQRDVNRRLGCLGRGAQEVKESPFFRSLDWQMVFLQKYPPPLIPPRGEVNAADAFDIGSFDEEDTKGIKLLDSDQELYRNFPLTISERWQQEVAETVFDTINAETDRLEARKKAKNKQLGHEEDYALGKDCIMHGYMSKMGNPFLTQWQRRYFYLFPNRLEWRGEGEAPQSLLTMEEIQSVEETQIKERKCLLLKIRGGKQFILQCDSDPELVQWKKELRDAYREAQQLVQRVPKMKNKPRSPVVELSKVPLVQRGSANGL
Sequence of Integrin beta-1 (Homo sapiens) + Integrin alpha-4 (Homo sapiens) (P05556 whole entry, looked up): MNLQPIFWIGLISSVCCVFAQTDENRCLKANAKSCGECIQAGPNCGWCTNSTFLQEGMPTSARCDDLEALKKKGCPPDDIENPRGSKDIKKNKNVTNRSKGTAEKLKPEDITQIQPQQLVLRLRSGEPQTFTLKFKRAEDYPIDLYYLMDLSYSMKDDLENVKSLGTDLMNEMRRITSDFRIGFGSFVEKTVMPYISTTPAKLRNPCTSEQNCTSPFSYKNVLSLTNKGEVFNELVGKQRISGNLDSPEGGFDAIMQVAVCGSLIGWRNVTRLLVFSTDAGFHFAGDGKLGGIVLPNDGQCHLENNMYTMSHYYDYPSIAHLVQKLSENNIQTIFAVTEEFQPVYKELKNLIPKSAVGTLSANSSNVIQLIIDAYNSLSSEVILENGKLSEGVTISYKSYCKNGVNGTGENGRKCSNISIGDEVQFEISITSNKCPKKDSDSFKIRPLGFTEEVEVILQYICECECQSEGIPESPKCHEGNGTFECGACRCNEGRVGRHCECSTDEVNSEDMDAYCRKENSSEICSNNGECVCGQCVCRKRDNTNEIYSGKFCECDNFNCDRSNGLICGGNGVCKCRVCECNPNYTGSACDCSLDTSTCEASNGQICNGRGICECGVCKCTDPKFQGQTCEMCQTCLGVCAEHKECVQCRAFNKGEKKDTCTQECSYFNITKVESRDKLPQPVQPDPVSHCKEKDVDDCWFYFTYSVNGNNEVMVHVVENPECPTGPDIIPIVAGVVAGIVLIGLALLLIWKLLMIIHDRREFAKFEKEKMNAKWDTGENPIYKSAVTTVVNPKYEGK
Sequence of Integrin beta-1 (Homo sapiens) + Integrin alpha-4 (Homo sapiens) (P13612 whole entry, looked up): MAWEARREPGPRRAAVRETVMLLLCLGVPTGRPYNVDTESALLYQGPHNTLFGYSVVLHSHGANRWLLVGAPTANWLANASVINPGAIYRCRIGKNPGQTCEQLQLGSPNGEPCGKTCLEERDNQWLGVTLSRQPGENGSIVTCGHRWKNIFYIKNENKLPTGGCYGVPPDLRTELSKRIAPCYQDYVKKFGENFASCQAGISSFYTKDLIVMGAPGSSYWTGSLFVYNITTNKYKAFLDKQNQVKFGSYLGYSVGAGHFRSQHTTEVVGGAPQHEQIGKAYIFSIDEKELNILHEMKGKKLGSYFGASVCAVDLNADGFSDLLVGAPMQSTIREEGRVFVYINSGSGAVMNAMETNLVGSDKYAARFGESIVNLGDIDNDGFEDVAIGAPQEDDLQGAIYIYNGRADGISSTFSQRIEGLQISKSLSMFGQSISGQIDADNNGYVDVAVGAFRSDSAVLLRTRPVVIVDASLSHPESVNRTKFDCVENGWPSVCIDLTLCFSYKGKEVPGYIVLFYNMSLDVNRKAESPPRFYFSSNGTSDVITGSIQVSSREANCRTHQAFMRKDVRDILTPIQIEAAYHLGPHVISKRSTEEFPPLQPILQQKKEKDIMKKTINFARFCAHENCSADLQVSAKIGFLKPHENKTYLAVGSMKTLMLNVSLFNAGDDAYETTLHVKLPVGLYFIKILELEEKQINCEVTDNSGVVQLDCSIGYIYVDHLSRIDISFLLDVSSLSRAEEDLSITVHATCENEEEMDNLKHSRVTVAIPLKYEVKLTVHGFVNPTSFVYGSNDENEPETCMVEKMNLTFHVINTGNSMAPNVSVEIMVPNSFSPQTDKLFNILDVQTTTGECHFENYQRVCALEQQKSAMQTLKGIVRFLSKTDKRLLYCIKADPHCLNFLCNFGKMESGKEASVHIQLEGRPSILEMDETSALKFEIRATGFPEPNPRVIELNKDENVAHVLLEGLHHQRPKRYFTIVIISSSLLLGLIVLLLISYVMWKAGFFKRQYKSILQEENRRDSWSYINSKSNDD
Sequence of Beta-2 adrenergic receptor (Homo sapiens) (P07550 whole entry, looked up): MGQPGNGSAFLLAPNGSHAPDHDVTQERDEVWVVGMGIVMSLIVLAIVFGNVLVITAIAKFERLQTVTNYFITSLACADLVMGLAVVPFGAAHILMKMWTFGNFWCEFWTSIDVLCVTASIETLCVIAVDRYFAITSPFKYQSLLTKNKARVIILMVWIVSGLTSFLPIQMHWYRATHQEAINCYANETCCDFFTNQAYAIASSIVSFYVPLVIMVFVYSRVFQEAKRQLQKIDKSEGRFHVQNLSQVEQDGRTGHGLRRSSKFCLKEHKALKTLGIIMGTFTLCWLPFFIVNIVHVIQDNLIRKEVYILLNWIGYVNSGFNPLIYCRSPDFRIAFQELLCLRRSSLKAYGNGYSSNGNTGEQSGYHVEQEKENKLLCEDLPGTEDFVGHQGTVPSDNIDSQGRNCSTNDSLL

With `C#CCOc1cc(C2C3=C(COC3=O)Nc3cc4c(cc32)OCO4)ccc1OC` (stereo not drawn), the GFP response vs DMSO in experiment [1] is 102% (inactive); in experiment [1] (setting [18]), 100%; in experiment [1] (setting [19]), 103%. Further, the GFP response relative to DMSO in [2] was 113% (inactive); in experiment [2] (setting [20]) it was 106%; in experiment [2] (setting [21]), 114%. Also, the GFP response, % of DMSO in experiment [3] was 107% (inactive); in experiment [3] (setting [18]) it was 103%; in experiment [3] (setting [19]), 107%.

As for `O=C1NC(=O)N(CCc2ccc(F)cc2)C(=O)/C1=C/c1cccs1`, the values for the GFP response vs DMSO in experiment [1], in experiment [1] (setting [18]) and in experiment [1] (setting [19]) were 97% (inactive), 95% and 94.1%, respectively. Also, the GFP response relative to DMSO in experiment [2] was 152% (active); in experiment [2] (setting [20]) it was 142%; in experiment [2] (setting [21]), 155%. The GFP response, % of DMSO in experiment [3] was 81% (inactive); in experiment [3] (setting [18]) it was 85.7%; in experiment [3] (setting [19]), 72.8%.

For `CCN(CC)c1ccc(/C=C/[N+](=O)[O-])cc1`, the GFP response vs DMSO was 99.5% (inactive) in [1], 101% in experiment [1] (setting [18]) and 100% in experiment [1] (setting [19]). Besides, the GFP response relative to DMSO was 130% (inactive) in experiment [2], 131% in experiment [2] (setting [20]) and 132% in [2] (setting [21]). Further, the GFP response, % of DMSO in experiment [3] was 104% (inactive); in [3] (setting [18]), 106%; in [3] (setting [19]), 100%.

As to `O=c1oc2ccccc2c(O)c1[C@H]1c2ccc(O)cc2Oc2c1c(=O)oc1ccccc21`, the values for the GFP response vs DMSO in experiment [1], in experiment [1] (setting [18]) and in experiment [1] (setting [19]) were 108% (inactive), 96.1% and 98.9%, respectively. Also, the GFP response relative to DMSO in experiment [2] was 190% (active); in [2] (setting [20]) it was 167%; in experiment [2] (setting [21]), 192%. For the same compound, the GFP response, % of DMSO was 76.9% (inactive) in experiment [3], 78.5% in [3] (setting [18]) and 71.9% in experiment [3] (setting [19]).

Regarding `CCOC(=O)c1cncn1C(C)c1ccccc1` (stereo not drawn), the percent of DMSO control GFP in [4] is 104% (inactive). In addition, the percent response of DMSO control in experiment [5] is 106% (inactive). Further, in experiment [6], the GFP response vs DMSO is 80.2% (inactive). This compound also displayed a double positive events in experiment [7] of 60%. Besides, the vesicle binding response in experiment [7] is 404% (inactive). In addition, the results for the inhibition in [8], in [12] and in [16] were 7.85% (inactive), -10.9% (inactive) and 12% (inactive), respectively. In addition, the superoxide response (% of plate) in experiment [9] was 97% (inactive). Further, in [10], the aptamer binding inhibition is 4% (inactive). Further, the response in experiment [11] was -9.36% (inactive); in experiment [13], 2.71% (inactive). In addition, the binding (% of control) in experiment [14] was 101% (inactive). Also, the efflux inhibition (fraction of control) in experiment [15] was 0.27 (inactive). Besides, the differentiation response in [17] is 2.2% (inactive).

With `Nc1ccc2ccc3cccc[n+]3c2c1`, the GFP response vs DMSO was 111% (inactive) in experiment [1], 110% in experiment [1] (setting [18]) and 110% in [1] (setting [19]). Further, the GFP response relative to DMSO in [2] is 181% (active); in [2] (setting [20]) it was 185%; in experiment [2] (setting [21]) it was 178%. For the same compound, the GFP response, % of DMSO was 199% (active) in experiment [3], 204% in [3] (setting [18]) and 196% in experiment [3] (setting [19]).

Consider `CN1CCN(c2ccc([N+](=O)[O-])c(Sc3ccccn3)c2)CC1`, for which the GFP response vs DMSO in [1] was 98.4% (inactive); in experiment [1] (setting [18]), 98.9%; in experiment [1] (setting [19]), 99.5%. The GFP response relative to DMSO was 95.4% (inactive) in experiment [2], 96% in experiment [2] (setting [20]) and 95.1% in [2] (setting [21]). Besides, the GFP response, % of DMSO in [3] is 103% (inactive); in [3] (setting [18]) it was 103%; in [3] (setting [19]), 102%.

Turning to `O=C1NC(=O)N(Cc2ccco2)C(=O)/C1=C/c1ccc(-c2cccc([N+](=O)[O-])c2)o1`, the GFP response vs DMSO in experiment [1] is 102% (inactive); in [1] (setting [18]), 102%; in experiment [1] (setting [19]), 96.7%. Also, the results for the GFP response relative to DMSO in experiment [2], in [2] (setting [20]) and in experiment [2] (setting [21]) were 167% (active), 151% and 176%, respectively. The GFP response, % of DMSO in experiment [3] is 93% (inactive); in [3] (setting [18]), 95.6%; in experiment [3] (setting [19]), 85.8%.
